# Test results as given in the supplement of paper PMC11383364.
# ± gives the standard deviation of the averaged measurements.
# System: SUM149
# Experiment: percent difference in area under dose-response curve of relative cell number, RPMI vs HPLM; higher = drug relatively more effective in HPLM than RPMI (negative = less effective in HPLM)
# Details: treatment time: 72 h; dose range: 10-point, 1 nM to 20 µM; media compared: RPMI vs HPLM
# Procedure: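 SUM149 triple-negative breast cancer cells, 500 cells/well in 384-well plates, were grown in RPMI or human plasma-like medium (HPLM) with 5% dialyzed FBS. They were pin-transferred with an anticancer plus metabolic-inhibitor library in 10-point dose series (20 µM to 1 nM). After 72 h, cells were fixed, stained with bisbenzimide and counted by Acumen plate cytometry. The AUC of relative survival vs dose was computed per medium, and the percent difference in AUC between RPMI and HPLM is reported.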
row,Compound,percent difference in area under dose-response curve [%]
1,CCCCc1nc2cc(/C=C/C(=O)NO)ccc2n1CCN(CC)CC,0.47
2,CN(CC(=O)N(Cc1ccc(C2CCCCC2)cc1)c1ccc(C(=O)O)cc1)S(=O)(=O)c1c(F)c(F)c(F)c(F)c1F,3.06
3,C#Cc1cccc(Nc2ncnc3cc(OCCOC)c(OCCOC)cc23)c1 [Erlotinib_HCl],-0.149
4,CNC(=O)c1cc(Oc2ccc(NC(=O)Nc3cc(C(C)(C)C)nn3-c3ccc4ncccc4c3)c(F)c2)ccn1,-8.43
5,CCc1c2c(nc3ccc(OC(=O)N4CCC(N5CCCCC5)CC4)cc13)-c1cc3c(c(=O)n1C2)COC(=O)[C@]3(O)CC [Irinotecan],-12.2
6,CC[C@]1(O)C[C@@H]2CN(CCc3c([nH]c4ccccc34)[C@@](C(=O)OC)(c3cc4c(cc3OC)N(C)[C@H]3[C@@](O)(C(=O)OC)[C@H](OC(C)=O)[C@]5(CC)C=CCN6CC[C@]43[C@@H]65)C2)C1 [Vinblastine],-27.2
7,CCCCC[C@H](CC(=O)NO)C(=O)N[C@H](C(=O)N1CCC[C@H]1CO)C(C)C [Actinonin],1.68
8,Cn1cc(CNCC2CCN(c3ncc(C(=O)NO)cn3)CC2)c2ccccc21,-19.7
9,C=CCN(C)CCCCCCOc1ccc(C(=O)c2ccc(Br)cc2)c(F)c1,-0.097
10,CN[C@H]1CN(c2ccc3c(=O)c(C(=O)O)cn(-c4nccs4)c3n2)C[C@@H]1OC [Voreloxin],-18
11,O=C(/C=C/c1cccc(S(=O)(=O)Nc2ccccc2)c1)NO [Belinostat],-13
12,Nc1cc(C(F)(F)F)c(-c2cc(N3CCOCC3)nc(N3CCOCC3)n2)cn1,-2.14
13,OC(c1cc(C(F)(F)F)nc2c(C(F)(F)F)cccc12)C1CCCCN1 (stereo not given) [Mefloquine],3.47
14,CC(=O)c1c(C)c2cnc(Nc3ccc(N4CCNCC4)cn3)nc2n(C2CCCC2)c1=O,-11.4
15,O=c1[nH]c(=O)n([C@H]2C[C@H](O)[C@@H](CO)O2)cc1F [Floxuridine],14.1
16,CS(=O)(=O)N1CCN(Cc2cc3nc(-c4cccc5[nH]ncc45)nc(N4CCOCC4)c3s2)CC1,-4.07
17,C#CC[C@H](c1nc2cc(Cl)ccc2c(=O)n1Nc1ccccc1)N(CCCN)C(=O)c1cccc(Cl)c1F,-7.78
18,CC(C)(C)c1cnc(CSc2cnc(NC(=O)C3CCNCC3)s2)o1,-3.83
19,COc1ccc(-c2ccc3c(N4CCOC[C@@H]4C)nc(N4CCOC[C@@H]4C)nc3n2)cc1CO,-2.88
20,O=C(O)c1ccc2cc(-c3ccc(O)c(C45CC6CC(CC(C6)C4)C5)c3)ccc2c1,-15

row,Compound,percent difference in area under dose-response curve [%]
1,C#Cc1cccc(Nc2ncnc3cc(OCCOC)c(OCCO)cc23)c1,-0.553
2,CC[C@H](CO)Nc1nc(NCc2ccccc2)c2ncn(C(C)C)c2n1 [Roscovitine],-1.29
3,COC(=O)Nc1ccc(-c2nc(N3CCOCC3)c3cnn(C4CCN(C(=O)OC)CC4)c3n2)cc1,0.775
4,O=C1[C@H](CC[C@H](O)c2ccc(F)cc2)[C@@H](c2ccc(O)cc2)N1c1ccc(F)cc1 [Ezetimibe],-5.77
5,Cc1cc([N+](=O)[O-])ccc1NS(=O)(=O)c1cc(Cl)ccc1Cl,11.9
6,NC(=O)CCCSc1nc(N)nc(-c2c(Cl)cc3c4c(cccc24)COC3)n1,-19.2
7,Cc1nc(=O)c2cc(CN(C)c3ccc(C(=O)N[C@@H](CCC(=O)O)C(=O)O)s3)ccc2[nH]1 [Raltitrexed],0.127 ± 13
8,c1cc(-c2cnn3cc(-c4ccc(OCCN5CCCCC5)cc4)cnc23)ccn1 [Dorsomorphin],-2.35
9,Cc1c(-c2ccc(-c3ccccc3F)cc2)nc2ccc(F)cc2c1C(=O)O [Brequinar],-6.11
10,COc1ccc(-c2ccc3c(N4CCOCC4)nc(N4C[C@@H](C)O[C@@H](C)C4)nc3n2)cc1CO,-2.21
11,O=C(CCCCCCCn1cc(-c2cccnc2)nn1)Nc1ccccc1-c1ccccc1,0.587
12,CC(C)C[C@H](NC(=O)[C@H](Cc1ccccc1)NC(=O)c1cnccn1)B(O)O [Bortezomib],-29.8
13,CN1CCN(c2ccc(OC(F)(F)F)c(Nc3ncc4c(n3)-c3c(c(C(N)=O)nn3CCO)CC4)c2)CC1,-12.8
14,O=c1[nH]cc(F)c(=O)[nH]1 [5_Fluorouracil],0.782
15,O=C(c1ccc(OCCN2CCCCC2)cc1)c1c(-c2ccc(O)cc2)sc2cc(O)ccc12 [Evista],2.48
16,C[C@@H](Oc1cc(-n2cnc3ccc(CN4CCN(C)CC4)cc32)sc1C(N)=O)c1ccccc1C(F)(F)F,-20.5
17,Cc1cccc(CC(=O)N2CCc3c2ccc(-c2cn(C)c4ncnc(N)c24)c3F)n1,-5.2
18,Cc1csc(-c2nnc(Nc3ccc(Oc4ncccc4-c4ccnc(N)n4)cc3)c3ccccc23)c1,-35.1
19,O=C(NCC1(c2nc(-c3ccccc3)cs2)CCOCC1)c1cccc(-c2noc(C(F)(F)F)n2)c1,0.481
20,Cc1c(NC(=O)OC[C@@H]2COCCN2)cn2ncnc(Nc3ccc4c(cnn4Cc4cccc(F)c4)c3)c12,3.34
